The values that follow come from PMC7862700, “An all-to-all approach to the identification of sequence-specific readers for epigenetic DNA modifications on cytosine”.

Common to all, as to assay: DAPPL (digital affinity profiling via proximity ligation, sequencing); 10 mM Tris-HCl pH 7.5, 50 mM NaCl, 1 mM DTT, 4% glycerol, room temperature, 30 min; GST-TFs on glutathione beads, 16-mer random dsDNA library, 0.1% formaldehyde crosslink after washing; high values mean tight binding
One assay has as its target T1, FEV (Homo sapiens, UniProt Q99581 1-238).
T1 sequence: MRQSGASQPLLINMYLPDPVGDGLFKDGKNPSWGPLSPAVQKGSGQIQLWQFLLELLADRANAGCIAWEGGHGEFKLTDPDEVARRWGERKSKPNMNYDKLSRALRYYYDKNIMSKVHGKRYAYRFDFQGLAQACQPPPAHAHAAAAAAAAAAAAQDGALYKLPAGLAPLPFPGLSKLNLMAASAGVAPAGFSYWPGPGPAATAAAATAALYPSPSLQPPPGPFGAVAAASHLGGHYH
To be noted: protein: recombinant; tags: N-terminal GST; dsDNA, one strand shown. The procedure, abridged: (§1)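 Pools were built from human transcription factors expressed in yeast as GST fusions, captured on glutathione beads and DNA-barcoded, along with a tag-only sample. Incubation with 200 nmole of a 16-mer random double-stranded DNA library lasted 30 min at room temperature in Tris/NaCl/DTT/glycerol buffer, and was followed by washing, 0.1% formaldehyde crosslinking, proximity ligation, PCR amplification and Illumina NextSeq500 sequencing. Binding signal is the quotient of each hexamer's read frequency for a factor and its frequency for the tag-only sample.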

The next assay concerns the target ETV5 (Homo sapiens, UniProt P41161 1-510). The following applies: protein: recombinant; tags: N-terminal GST; dsDNA, one strand shown. The procedure, abridged: as §1
The target in a further assay is HSF1 (Homo sapiens, UniProt Q00613 1-529). To be noted: protein: recombinant; tags: N-terminal GST; chain copies: 3; dsDNA, one strand shown. The procedure, abridged: as §1
Another assay concerns the target T2, SPIC (Homo sapiens, UniProt Q8N5J4 1-248).
T2 sequence: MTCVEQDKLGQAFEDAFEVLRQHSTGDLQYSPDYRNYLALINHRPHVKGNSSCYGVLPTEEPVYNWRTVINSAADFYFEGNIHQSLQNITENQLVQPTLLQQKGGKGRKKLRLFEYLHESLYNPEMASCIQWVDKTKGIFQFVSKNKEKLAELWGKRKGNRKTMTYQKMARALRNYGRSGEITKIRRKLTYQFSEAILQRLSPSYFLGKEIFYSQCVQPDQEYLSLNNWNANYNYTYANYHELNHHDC
The following applies: protein: recombinant; tags: N-terminal GST; dsDNA, one strand shown. In a few lines:
as §1

Another assay has as its target ELF4 (Homo sapiens, UniProt Q99607 1-663). To be noted: protein: recombinant; tags: N-terminal GST; dsDNA, one strand shown. In a few lines: as §1
A further assay deals with T3, ELK4 (Homo sapiens, UniProt P28324-2 1-405).
T3 sequence: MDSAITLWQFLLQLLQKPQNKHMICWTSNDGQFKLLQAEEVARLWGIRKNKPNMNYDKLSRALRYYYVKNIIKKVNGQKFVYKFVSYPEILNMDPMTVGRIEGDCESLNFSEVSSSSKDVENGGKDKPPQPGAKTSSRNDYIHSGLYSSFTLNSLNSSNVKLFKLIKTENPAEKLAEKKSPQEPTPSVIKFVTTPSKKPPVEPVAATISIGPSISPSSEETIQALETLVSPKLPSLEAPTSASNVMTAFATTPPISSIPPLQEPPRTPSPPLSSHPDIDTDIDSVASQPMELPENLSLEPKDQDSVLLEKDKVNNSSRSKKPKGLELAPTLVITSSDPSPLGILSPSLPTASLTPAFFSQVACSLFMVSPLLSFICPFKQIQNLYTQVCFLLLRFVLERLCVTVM
To be noted: protein: recombinant; tags: N-terminal GST; dsDNA, one strand shown. In a few lines: as §1

The target in another assay is T4, ETV2 (Homo sapiens, UniProt O00321 1-342).
T4 sequence: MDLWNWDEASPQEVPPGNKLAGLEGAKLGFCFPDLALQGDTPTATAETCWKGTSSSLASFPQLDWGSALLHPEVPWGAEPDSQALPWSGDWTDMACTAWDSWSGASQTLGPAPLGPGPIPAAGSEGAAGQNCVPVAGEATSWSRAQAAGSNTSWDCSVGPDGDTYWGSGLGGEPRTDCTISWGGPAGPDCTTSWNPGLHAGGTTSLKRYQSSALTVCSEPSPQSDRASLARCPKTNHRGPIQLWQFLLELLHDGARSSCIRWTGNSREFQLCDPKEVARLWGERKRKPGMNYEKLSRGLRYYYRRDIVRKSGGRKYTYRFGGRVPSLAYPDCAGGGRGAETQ
The following applies: protein: recombinant; tags: N-terminal GST; dsDNA, one strand shown. In a few lines:
as §1

A further assay addresses T5, ELF3 (Homo sapiens, UniProt P78545 1-371).
T5 sequence: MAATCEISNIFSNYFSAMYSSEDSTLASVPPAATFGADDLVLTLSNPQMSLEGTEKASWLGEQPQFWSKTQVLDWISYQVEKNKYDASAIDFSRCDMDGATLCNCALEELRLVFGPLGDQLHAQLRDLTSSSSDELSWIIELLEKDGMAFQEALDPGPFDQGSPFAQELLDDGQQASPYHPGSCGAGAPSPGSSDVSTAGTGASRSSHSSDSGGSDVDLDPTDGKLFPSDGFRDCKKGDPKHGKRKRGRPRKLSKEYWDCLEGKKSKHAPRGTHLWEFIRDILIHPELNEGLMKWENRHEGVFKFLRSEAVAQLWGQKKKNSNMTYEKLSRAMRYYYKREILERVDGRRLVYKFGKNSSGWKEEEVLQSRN
The following applies: protein: recombinant; tags: N-terminal GST; dsDNA, one strand shown. The procedure, abridged: as §1

The target of another assay is CRX (Homo sapiens, UniProt O43186 1-299). The following applies: protein: recombinant; tags: N-terminal GST; dsDNA, one strand shown. The procedure, abridged:
as §1

The target of a further assay is ETV1 (Homo sapiens, UniProt P50549 1-477). The following applies: protein: recombinant; tags: N-terminal GST; dsDNA, one strand shown. In a few lines:
as §1

For the next assay, the target named is T6, ERF (Homo sapiens, UniProt P50548 1-548).
T6 sequence: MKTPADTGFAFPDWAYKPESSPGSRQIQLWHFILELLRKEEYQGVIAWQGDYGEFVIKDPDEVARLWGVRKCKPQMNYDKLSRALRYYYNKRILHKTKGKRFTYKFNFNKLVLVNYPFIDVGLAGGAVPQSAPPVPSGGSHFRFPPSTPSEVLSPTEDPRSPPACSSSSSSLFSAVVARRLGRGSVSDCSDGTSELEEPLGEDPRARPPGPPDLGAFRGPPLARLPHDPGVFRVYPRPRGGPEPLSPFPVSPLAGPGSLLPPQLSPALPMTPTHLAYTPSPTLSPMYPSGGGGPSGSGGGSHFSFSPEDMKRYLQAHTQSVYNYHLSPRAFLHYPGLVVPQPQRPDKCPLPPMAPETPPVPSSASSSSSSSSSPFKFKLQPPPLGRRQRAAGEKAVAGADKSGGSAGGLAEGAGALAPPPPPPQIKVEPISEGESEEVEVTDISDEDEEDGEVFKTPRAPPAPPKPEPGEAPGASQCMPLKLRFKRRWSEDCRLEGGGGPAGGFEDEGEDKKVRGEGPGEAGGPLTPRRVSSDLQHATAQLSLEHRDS
The following applies: protein: recombinant; tags: N-terminal GST; dsDNA, one strand shown. The procedure, abridged:
as §1

The target of another assay is T7, ETV3L (Homo sapiens, UniProt Q6ZN32 1-361).
T7 sequence: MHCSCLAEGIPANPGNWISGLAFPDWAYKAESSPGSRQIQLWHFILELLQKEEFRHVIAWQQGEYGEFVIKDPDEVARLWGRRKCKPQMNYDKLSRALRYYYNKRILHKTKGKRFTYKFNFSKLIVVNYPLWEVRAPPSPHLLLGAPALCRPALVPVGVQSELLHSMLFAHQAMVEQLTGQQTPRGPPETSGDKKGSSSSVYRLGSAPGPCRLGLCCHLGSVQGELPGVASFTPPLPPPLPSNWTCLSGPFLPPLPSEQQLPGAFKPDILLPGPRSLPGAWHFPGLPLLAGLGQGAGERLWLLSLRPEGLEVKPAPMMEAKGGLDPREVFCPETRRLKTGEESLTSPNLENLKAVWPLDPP
To be noted: protein: recombinant; tags: N-terminal GST; dsDNA, one strand shown. The procedure, abridged:
as §1

In the next assay the target is T8, ETS2 (Homo sapiens, UniProt P15036 1-469).
T8 sequence: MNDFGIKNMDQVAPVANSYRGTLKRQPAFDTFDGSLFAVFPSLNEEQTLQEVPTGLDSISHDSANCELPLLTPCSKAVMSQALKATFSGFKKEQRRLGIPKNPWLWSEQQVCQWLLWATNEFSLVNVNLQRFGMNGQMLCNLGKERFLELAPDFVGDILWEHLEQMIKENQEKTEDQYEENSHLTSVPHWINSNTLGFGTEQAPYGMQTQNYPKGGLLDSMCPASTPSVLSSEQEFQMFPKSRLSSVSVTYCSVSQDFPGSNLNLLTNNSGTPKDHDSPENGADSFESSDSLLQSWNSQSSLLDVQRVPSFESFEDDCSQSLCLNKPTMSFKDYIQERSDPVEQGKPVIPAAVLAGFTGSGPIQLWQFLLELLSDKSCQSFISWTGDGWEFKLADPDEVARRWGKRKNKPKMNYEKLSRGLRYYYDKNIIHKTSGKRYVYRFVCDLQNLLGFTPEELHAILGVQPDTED
To be noted: protein: recombinant; tags: N-terminal GST; dsDNA, one strand shown. The procedure, abridged:
as §1

The next assay addresses T9, SPDEF (Homo sapiens, UniProt O95238 1-335).
T9 sequence: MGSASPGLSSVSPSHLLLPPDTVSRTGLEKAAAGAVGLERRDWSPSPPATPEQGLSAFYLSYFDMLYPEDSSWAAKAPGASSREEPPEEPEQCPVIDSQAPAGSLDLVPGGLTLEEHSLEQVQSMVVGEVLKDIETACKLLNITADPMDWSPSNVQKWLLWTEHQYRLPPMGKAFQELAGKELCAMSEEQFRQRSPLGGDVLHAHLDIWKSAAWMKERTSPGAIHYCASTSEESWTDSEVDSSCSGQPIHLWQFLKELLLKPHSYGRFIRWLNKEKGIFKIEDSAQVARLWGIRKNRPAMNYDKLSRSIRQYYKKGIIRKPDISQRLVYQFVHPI
To be noted: protein: recombinant; tags: N-terminal GST; dsDNA, one strand shown. In a few lines:
as §1

Another assay deals with T10, ETV7 (Homo sapiens, UniProt Q9Y603 1-341).
T10 sequence: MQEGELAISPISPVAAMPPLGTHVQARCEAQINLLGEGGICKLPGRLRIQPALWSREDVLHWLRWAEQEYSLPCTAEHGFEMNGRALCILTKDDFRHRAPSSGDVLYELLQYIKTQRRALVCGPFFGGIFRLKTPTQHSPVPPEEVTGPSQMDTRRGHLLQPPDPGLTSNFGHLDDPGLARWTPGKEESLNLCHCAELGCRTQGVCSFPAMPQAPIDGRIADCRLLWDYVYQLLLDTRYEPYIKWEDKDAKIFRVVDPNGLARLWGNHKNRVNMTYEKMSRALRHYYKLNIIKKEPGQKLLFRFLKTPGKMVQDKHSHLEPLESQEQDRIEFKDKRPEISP
To be noted: protein: recombinant; tags: N-terminal GST; dsDNA, one strand shown. The procedure, abridged:
as §1

The target of another assay is T11, ELF5 (Homo sapiens, UniProt Q9UKW6-2 1-255).
T11 sequence: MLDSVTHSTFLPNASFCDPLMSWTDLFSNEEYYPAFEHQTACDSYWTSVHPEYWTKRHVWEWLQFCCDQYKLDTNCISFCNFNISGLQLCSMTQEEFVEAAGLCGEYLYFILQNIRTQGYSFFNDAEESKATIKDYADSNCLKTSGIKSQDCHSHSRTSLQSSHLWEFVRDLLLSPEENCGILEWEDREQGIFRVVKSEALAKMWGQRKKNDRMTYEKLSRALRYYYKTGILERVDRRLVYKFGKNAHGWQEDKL
To be noted: protein: recombinant; tags: N-terminal GST; dsDNA, one strand shown. In a few lines: as §1

In the next assay the target is T12, ETV3 (Homo sapiens, UniProt P41162-2 1-143).
T12 sequence: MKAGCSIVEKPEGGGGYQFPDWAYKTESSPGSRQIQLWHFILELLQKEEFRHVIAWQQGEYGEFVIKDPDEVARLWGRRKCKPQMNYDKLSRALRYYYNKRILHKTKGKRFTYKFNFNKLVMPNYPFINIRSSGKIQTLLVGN
To be noted: protein: recombinant; tags: N-terminal GST; dsDNA, one strand shown. The procedure, abridged: as §1

For the next assay, the target named is ETV6 (Homo sapiens, UniProt P41212 1-452). To be noted: protein: recombinant; tags: N-terminal GST; dsDNA, one strand shown. In a few lines: as §1
Sequence of ETV6 (P41212 whole entry): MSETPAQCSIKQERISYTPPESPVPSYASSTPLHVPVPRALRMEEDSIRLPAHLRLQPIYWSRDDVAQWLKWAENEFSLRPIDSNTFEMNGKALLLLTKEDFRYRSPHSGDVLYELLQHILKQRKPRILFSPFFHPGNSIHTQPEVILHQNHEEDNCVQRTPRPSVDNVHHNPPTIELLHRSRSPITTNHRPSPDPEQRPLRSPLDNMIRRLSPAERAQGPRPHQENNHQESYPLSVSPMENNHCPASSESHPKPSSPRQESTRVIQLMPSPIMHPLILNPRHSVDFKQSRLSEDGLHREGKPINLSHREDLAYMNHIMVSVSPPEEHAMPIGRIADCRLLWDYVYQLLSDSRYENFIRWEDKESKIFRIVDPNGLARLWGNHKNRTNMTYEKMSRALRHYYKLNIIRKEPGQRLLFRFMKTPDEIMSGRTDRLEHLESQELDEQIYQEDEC

Sequence of ETV1 (P50549 whole entry): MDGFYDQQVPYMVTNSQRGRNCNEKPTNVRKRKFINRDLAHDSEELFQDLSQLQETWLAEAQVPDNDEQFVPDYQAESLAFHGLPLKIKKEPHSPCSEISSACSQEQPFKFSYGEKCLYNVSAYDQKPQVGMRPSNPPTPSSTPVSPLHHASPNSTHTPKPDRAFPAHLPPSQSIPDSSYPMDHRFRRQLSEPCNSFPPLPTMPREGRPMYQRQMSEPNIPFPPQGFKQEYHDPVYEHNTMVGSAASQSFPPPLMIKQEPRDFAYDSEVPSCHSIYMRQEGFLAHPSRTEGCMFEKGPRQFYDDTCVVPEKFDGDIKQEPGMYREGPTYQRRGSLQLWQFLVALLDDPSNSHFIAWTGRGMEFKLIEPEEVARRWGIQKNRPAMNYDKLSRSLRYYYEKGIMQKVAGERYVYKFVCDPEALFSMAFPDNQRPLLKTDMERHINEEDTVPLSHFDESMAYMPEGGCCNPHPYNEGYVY
Sequence of ETV5 (P41161 whole entry): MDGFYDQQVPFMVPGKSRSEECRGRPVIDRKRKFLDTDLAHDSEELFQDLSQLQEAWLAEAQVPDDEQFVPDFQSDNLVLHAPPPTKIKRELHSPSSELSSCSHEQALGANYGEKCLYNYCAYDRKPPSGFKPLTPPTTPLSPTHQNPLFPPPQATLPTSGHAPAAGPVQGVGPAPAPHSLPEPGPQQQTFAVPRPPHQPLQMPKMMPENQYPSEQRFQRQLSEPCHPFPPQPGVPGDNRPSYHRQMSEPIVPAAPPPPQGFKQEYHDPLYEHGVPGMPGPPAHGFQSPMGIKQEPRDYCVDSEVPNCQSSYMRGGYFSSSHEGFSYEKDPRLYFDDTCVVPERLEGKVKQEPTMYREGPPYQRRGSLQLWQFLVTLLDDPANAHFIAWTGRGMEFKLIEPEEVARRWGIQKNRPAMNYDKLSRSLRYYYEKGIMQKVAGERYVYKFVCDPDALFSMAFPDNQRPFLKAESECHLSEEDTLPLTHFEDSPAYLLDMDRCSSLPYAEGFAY
Sequence of HSF1 (Q00613 whole entry): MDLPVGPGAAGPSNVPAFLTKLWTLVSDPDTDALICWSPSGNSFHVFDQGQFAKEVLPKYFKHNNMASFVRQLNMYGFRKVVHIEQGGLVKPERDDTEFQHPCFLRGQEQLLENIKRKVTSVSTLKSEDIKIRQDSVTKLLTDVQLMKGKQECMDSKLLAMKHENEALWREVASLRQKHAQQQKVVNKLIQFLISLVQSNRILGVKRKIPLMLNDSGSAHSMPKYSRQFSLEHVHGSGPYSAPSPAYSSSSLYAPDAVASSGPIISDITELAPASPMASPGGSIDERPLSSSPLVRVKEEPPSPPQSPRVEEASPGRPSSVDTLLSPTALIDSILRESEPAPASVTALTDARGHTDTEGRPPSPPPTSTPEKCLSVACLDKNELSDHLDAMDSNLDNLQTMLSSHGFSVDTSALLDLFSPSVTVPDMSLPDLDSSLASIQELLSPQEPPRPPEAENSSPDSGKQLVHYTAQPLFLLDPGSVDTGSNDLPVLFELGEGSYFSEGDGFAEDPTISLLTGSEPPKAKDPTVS
Sequence of CRX (O43186 whole entry): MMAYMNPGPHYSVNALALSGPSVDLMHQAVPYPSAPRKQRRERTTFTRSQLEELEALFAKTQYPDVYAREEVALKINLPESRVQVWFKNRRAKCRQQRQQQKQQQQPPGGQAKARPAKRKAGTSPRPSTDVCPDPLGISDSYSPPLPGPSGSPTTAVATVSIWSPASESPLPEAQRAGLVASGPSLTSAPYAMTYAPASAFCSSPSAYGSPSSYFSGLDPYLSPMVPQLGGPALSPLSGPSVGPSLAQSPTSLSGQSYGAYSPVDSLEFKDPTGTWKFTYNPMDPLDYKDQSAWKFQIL
Sequence of ELF4 (Q99607 whole entry): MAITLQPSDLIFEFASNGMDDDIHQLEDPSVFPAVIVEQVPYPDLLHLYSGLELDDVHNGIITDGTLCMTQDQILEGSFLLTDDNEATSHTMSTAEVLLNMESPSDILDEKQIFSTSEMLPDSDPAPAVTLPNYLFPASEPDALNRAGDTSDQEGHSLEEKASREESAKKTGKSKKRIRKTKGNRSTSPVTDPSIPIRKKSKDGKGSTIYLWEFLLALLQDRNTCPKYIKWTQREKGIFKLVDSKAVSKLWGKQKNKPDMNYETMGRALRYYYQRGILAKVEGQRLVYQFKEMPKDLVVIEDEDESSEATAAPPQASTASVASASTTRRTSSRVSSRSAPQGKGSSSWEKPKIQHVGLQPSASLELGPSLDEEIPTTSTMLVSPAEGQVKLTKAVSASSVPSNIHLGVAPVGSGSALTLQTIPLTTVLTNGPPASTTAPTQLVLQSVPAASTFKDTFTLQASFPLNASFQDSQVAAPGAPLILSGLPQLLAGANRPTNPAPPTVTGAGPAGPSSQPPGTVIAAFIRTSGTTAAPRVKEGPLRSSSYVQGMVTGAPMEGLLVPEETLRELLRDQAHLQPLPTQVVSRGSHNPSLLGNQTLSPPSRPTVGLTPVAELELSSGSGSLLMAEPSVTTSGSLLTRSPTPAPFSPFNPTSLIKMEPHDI

As to ACCTAA, the binding signal with FEV is 1.12 fold enrichment (6-mer frequency, TF over GST control); with ETV5, 1.22 fold enrichment (6-mer frequency, TF over GST control); with HSF1, 1.21 fold enrichment (6-mer frequency, TF over GST control); in the assay with SPIC, 1.21 fold enrichment (6-mer frequency, TF over GST control); with ELF4, 1.27 fold enrichment (6-mer frequency, TF over GST control); with ELK4 it was 1.13 fold enrichment (6-mer frequency, TF over GST control). Moreover, the binding signal with ETV2 is 1.17 fold enrichment (6-mer frequency, TF over GST control); in the assay with ELF3, 1.2 fold enrichment (6-mer frequency, TF over GST control); with CRX, 1.57 fold enrichment (6-mer frequency, TF over GST control); with ETV1, 1.18 fold enrichment (6-mer frequency, TF over GST control); with ERF it was 1.17 fold enrichment (6-mer frequency, TF over GST control); in the assay with ETV3L, 1.18 fold enrichment (6-mer frequency, TF over GST control). Besides, the binding signal with ETS2 is 1.17 fold enrichment (6-mer frequency, TF over GST control); with SPDEF it was 1.19 fold enrichment (6-mer frequency, TF over GST control); in the assay with ETV7 it was 1.18 fold enrichment (6-mer frequency, TF over GST control); with ELF5, 1.14 fold enrichment (6-mer frequency, TF over GST control); with ETV3, 1.03 fold enrichment (6-mer frequency, TF over GST control); in the assay with ETV6, 1.18 fold enrichment (6-mer frequency, TF over GST control).
